Source: PubChem (National Center for Advancing Translational Sciences (NCATS))
An excerpt weighted towards active compounds, which were near 21% of everything screened.
CHX counter: Cycloheximide Counterscreen for Small Molecule Inhibitors of Shiga Toxin; 300,000 tested, 12% active; cell reporter, cycloheximide protein synthesis inhibition counterscreen; max response, %; in the data active = max response mostly above about 13%, no sharp cut-off; inactive = mostly below about 14%; also: read at 38.3 µM for the half of the compounds with a filed dose
Pf growth 48h: Primary qHTS for delayed death inhibitors of the malarial parasite plastid, 48 hour incubation | 310,000 tested, 5.9% active | P. falciparum luciferase growth in erythrocytes, 48 h | Potency, µM (highest dose often 28.7 µM), most hits filed as inhibitors
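Parasite viability was followed by luminescence of a genomically integrated firefly luciferase. Cultures held 0.1% parasitemia at 2% hematocrit (final), incubated under 5% CO2 at 37 C.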
Pf growth 96h: Primary qHTS for delayed death inhibitors of the malarial parasite plastid, 96 hour incubation; 320,000 tested, 6.9% active; Potency, µM (highest dose often 28.7 µM), hits mostly inhibitors; AID 504834, 2011; P. falciparum luciferase reporter growth, 96 h
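Plates of compound plus infected erythrocytes (2% hematocrit, 0.05% parasitemia final) incubate 96 hours, 37 C, 5% CO2. Detection reagent added; reduced luminescence from the parasites' luciferase reporter flags inhibition.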
HCV inhibitor: qHTS Assay for Inhibitors of Hepatitis C Virus (HCV); Huh7.5.1 HCVcc-Cre infection, luciferase reporter, 44 h; Potency, µM (highest dose often 41.8 µM), most hits filed as inhibitors; 340,000 tested, 3.4% active; AID 651820, 2012
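Cells seeded at 1,000/well and cultured 4 h, then compounds added followed by HCVcc-Cre virus (~0.5 moi). After 44 h further culture, luciferase substrate was added, plates held 15 min at room temperature, and luminescence read for 15 sec.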
HCMV antiviral: qHTS Assay for inhibitors of the human cytomegalovirus (HCMV) | HFF cells, HCMV-luciferase reporter, 72 h; active compounds read low | activity change, negative = inhibition, % at 57.5 µM | 410,000 tested, 4.5% active; in the data active = activity change below about -60%; inconclusive = no clear call, values can overlap the other calls; inactive = above about -39%
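After 16 h attachment at 37C, HFF cells received test compound and HCMV-luciferase (1 PFU/cell); reporter luminescence read 72 h later, data normalized against buffer-only and known inhibitor Salinomycin.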
Shiga toxin inh: A qHTS for Small Molecule Inhibitors of Shiga Toxin; inhibition, % at 38.7 µM; 290,000 tested, 9.2% active; Vero cells, Shiga toxin protein synthesis inhibition reporter; AID 2315, 2010; in the data active = inhibition mostly above about 28%, no sharp cut-off; inactive = mostly below about 43%
A number is an active result; ! = repeats disagree. Unless noted, calls follow the shape of the dose curve; as a rule, active = well fitted inhibition curve with a large enough effect; inconclusive = small, poorly fitted or top-dose-only effect, or another doubt; inactive = no such curve, though single readings can be large or run the other way.

How did COc1cc(/C=C2/NC(=O)N(Cc3ccccc3F)C2=O)ccc1O do in these assays?
CHX counter: inactive; Pf growth 48h: inconclusive; Pf growth 96h: inactive; HCV inhibitor: inactive; HCMV antiviral: inactive; Shiga toxin inh: inactive

What do the screens show for `Cc1cc(NC(=O)CSc2nc3c(c(=O)n2-c2ccc(Br)cc2)SCC3)no1`?
CHX counter: inactive; Pf growth 48h: 7.4µM; Pf growth 96h: inactive; HCV inhibitor: inactive; HCMV antiviral: inconclusive; Shiga toxin inh: inactive

What do the screens show for `CC1CCN(C(=O)C(=O)c2cn(CC(=O)N3CCCCCC3)c3ccccc23)CC1`?
CHX counter: inactive; Pf growth 48h: inconclusive; Pf growth 96h: inconclusive; HCV inhibitor: inactive; HCMV antiviral: inactive; Shiga toxin inh: inactive

How did Cc1ccc(N(C)C2=NC(=O)CS2)cc1Cl do in these assays?
CHX counter: inactive; Pf growth 48h: 2.1µM; Pf growth 96h: inconclusive; HCV inhibitor: inactive; HCMV antiviral: inactive

How did COc1ccc(OC)c(-c2csc(NC(=O)C3=COCCO3)n2)c1 do in these assays?
Pf growth 48h: inactive; Pf growth 96h: inactive; HCV inhibitor: inactive; HCMV antiviral: inactive

What do the screens show for `Cc1ccc(Cn2c(=O)n(CC3CCC(C(=O)N4CCC(C)CC4)CC3)c(=O)c3sccc32)cc1` (stereo unspecified)?
HCMV antiviral: inactive

What do the screens show for `Cc1cc(-c2nnc(SCC(=O)Nc3cccc(Cl)c3)n2N)n[nH]1`?
CHX counter: inactive; Pf growth 48h: inactive; Pf growth 96h: inconclusive; HCV inhibitor: inactive; HCMV antiviral: inactive; Shiga toxin inh: inactive

Results for COc1ccc(Nc2c(-c3ccc(F)cc3)nc3nc(C)cc(C)n23)cc1 ?
HCMV antiviral: -67

What do the screens show for `CC(C)(C)c1ccc(C(=O)Nc2ccccc2NC(=O)c2ccco2)cc1`?
CHX counter: 20; Pf growth 48h: inconclusive; Pf growth 96h: inactive; HCV inhibitor: 13µM; HCMV antiviral: inactive; Shiga toxin inh: 29

Results for CCOc1ccc(NC(=O)Nc2c[nH]c(=O)[nH]c2=O)cc1 ?
HCMV antiviral: inactive

How did C#CCOCCOCCOCCNc1nc(N2CCN(C(=O)Cn3cc(CCCN=C(N)N)nn3)CC2)nc(N2CCN(C(=O)[C@H](CCCCN)n3cc(CCC(=O)O)nn3)CC2)n1 do in these assays?
Pf growth 48h: inactive; Pf growth 96h: inconclusive; HCV inhibitor: inactive; HCMV antiviral: inactive

How did CC(CNC(=O)CN1C(=O)NC2(CCCCC2)C1=O)c1ccccc1 (stereo unspecified) do in these assays?
Pf growth 48h: inactive; Pf growth 96h: inactive; HCV inhibitor: inactive; HCMV antiviral: inactive

Results for COc1ccc(C(=O)N[C@H]2CCCCNC2=O)cc1OC1CCN(C(C)C)CC1 ?
CHX counter: inactive; Pf growth 48h: inactive; Pf growth 96h: inconclusive; HCV inhibitor: inactive; HCMV antiviral: inactive; Shiga toxin inh: inactive

What do the screens show for `COC(=O)C(=NNc1c(C)n(C)n(-c2ccccc2)c1=O)C(=O)OC`?
CHX counter: inactive; Pf growth 48h: inactive; Pf growth 96h: inactive; HCV inhibitor: inactive; HCMV antiviral: inactive; Shiga toxin inh: inactive

Results for CS(=O)(=O)c1ccc(C(=O)Nc2cccc(-c3nc4ccccc4[nH]3)c2)cc1 ?
CHX counter: inactive; Pf growth 48h: inconclusive; Pf growth 96h: inconclusive; HCV inhibitor: inconclusive; HCMV antiviral: inactive; Shiga toxin inh: inactive

What do the screens show for `COc1ccc(-n2nc3c(c2NC(=O)C2CC(=O)N(c4ccccc4)C2)CS(=O)(=O)C3)cc1` (stereo unspecified)?
CHX counter: inactive; Pf growth 48h: inactive; Pf growth 96h: inactive; HCV inhibitor: inactive; HCMV antiviral: inactive; Shiga toxin inh: inactive

Results for CCc1ccc(OCC(=O)N(Cc2ccc(Cl)cc2)C2CCS(=O)(=O)C2)cc1 (stereo unspecified) ?
HCMV antiviral: inactive

What do the screens show for `NC(=O)c1cc(NC(=O)CCCc2nc3ccccc3s2)cc(C(N)=O)c1`?
CHX counter: inactive; Pf growth 48h: inactive; Pf growth 96h: inactive; HCV inhibitor: inconclusive; HCMV antiviral: inactive; Shiga toxin inh: inactive

How did COc1cccc(CNCc2ccccn2)c1OC do in these assays?
CHX counter: inactive; Pf growth 48h: inactive; Pf growth 96h: inactive; HCV inhibitor: inactive; HCMV antiviral: -61; Shiga toxin inh: inactive

What do the screens show for `CC(=O)c1cc(-c2ccccc2)n(CC(=O)NC(C)(C)C)c1C`?
CHX counter: inactive; Pf growth 48h: inactive; Pf growth 96h: 13µM; HCV inhibitor: inactive; HCMV antiviral: inactive; Shiga toxin inh: inactive

How did O=C(NCc1ccccc1)c1nc2ccccc2s1 do in these assays?
CHX counter: 23; Pf growth 48h: inconclusive; Pf growth 96h: inactive; HCV inhibitor: inactive; HCMV antiviral: inconclusive; Shiga toxin inh: inactive

How did C=CCN(C(=O)C1=NN(C2CCS(=O)(=O)C2)C(=O)CC1)c1nc(-c2ccc([N+](=O)[O-])cc2)cs1 (stereo unspecified) do in these assays?
CHX counter: 37.6; Pf growth 48h: inactive; Pf growth 96h: inactive; HCV inhibitor: inconclusive; HCMV antiviral: inactive; Shiga toxin inh: inactive

Results for COc1ccc(-c2cc(C(=O)N3CCN(c4ccccc4O)CC3)c3ccccc3n2)cc1OC ?
CHX counter: inactive; Pf growth 48h: 2.1µM; Pf growth 96h: 2.6µM; HCV inhibitor: inconclusive; HCMV antiviral: inactive; Shiga toxin inh: inactive

What do the screens show for `CCOc1ccccc1N(C)C(=O)Cn1nc(Cc2ccncc2)c2ccccc2c1=O`?
HCMV antiviral: inactive

Results for O=C(c1ccccc1)[C@@H]1[C@@H]2C(=O)N(c3ccc(F)cc3)C(=O)[C@@H]2C2CCCN21 (stereo partly specified) ?
CHX counter: inactive; Pf growth 48h: inactive; Pf growth 96h: inactive; HCV inhibitor: inactive; HCMV antiviral: -67; Shiga toxin inh: inactive

Results for O=C(NCCNC(=O)c1cccnc1)c1ccc(Br)cc1 ?
CHX counter: inactive; Pf growth 48h: inactive; Pf growth 96h: inactive; HCV inhibitor: inactive; HCMV antiviral: inactive; Shiga toxin inh: inactive

How did Cc1sc(NC(=O)C2CCCCC2C(=O)O)c(C(N)=O)c1-c1ccccc1 (stereo unspecified) do in these assays?
CHX counter: 38.0; Pf growth 48h: inactive; Pf growth 96h: inactive; HCV inhibitor: inactive; HCMV antiviral: inactive; Shiga toxin inh: 40.5

What do the screens show for `Cc1ccc(NC(=O)CN2C(=O)CCc3ccccc32)cc1C`?
HCMV antiviral: inactive

What do the screens show for `CC(=O)c1c(N2CCN(Cc3ccccc3)CC2)[nH]c(-c2ccccc2)nc1=S`?
CHX counter: inactive; Pf growth 48h: 4.7µM; Pf growth 96h: inactive; HCV inhibitor: inactive; Shiga toxin inh: inactive

How did COc1cccc(-c2sc3ccc(OC)cc3c2-c2ccc(C(N)=O)cc2)c1 do in these assays?
Pf growth 48h: inconclusive; Pf growth 96h: inconclusive; HCV inhibitor: 2.5µM; HCMV antiviral: inactive

Results for COc1ccc(-n2c(C)cc(/C=C3\C(=N)N4N=C(CC(=O)N5CCOCC5)SC4=NC3=O)c2C)cc1 ?
CHX counter: inactive; Pf growth 48h: 13µM; Pf growth 96h: 13µM; HCV inhibitor: inactive; HCMV antiviral: inactive; Shiga toxin inh: inactive

What do the screens show for `COc1ccc(C(=O)Nc2cc3c(cc2N2CCOCC2)n(C)c(=O)n3C)cc1OC`?
CHX counter: inactive; Pf growth 48h: inconclusive; Pf growth 96h: inconclusive; HCV inhibitor: inactive; Shiga toxin inh: inactive
